# Screens: PubChem BioAssay, National Center for Advancing Translational Sciences (NCATS)
# FMDV inh = High Throughput Screening for Foot and Mouth Disease Virus Antivirals | FMDV antiviral cell-based qHTS | hit rate 1.2% among 410,000 | Potency, µM (doses to about 57.9 µM), for inactives: at the top dose activity change, negative = inhibition, most hits filed as inhibitors; calls by dose curve; tested in HEK293T cells; also: read-out not given here; potency is read from the fitted curve at half-maximal effect; nearly all actives have a fitted effect of over 45% in size
# HCMV antiviral = qHTS Assay for inhibitors of the human cytomegalovirus (HCMV); activity change, negative = inhibition, % at 57.5 µM; HFF cells, HCMV-luciferase reporter, 72 h; hits give low values; AID 1259415, 2018; hit rate 4.5% among 410,000; in the data active = activity change below about -60%; inconclusive = no clear call, values can overlap the other calls; inactive = above about -39%
#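 Screen run at 2 compound doses on HFFs infected with reporter HCMV, MOI 1 PFU/cell. Luciferase activity from cell lysates at 72 h post infection gave inhibition relative to buffer-only and Salinomycin wells.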
# Marburg entry inh = qHTS for inhibitors of binding or entry into cells for Marburg Virus. hit rate 1.8% among 300,000. Marburg virus pseudotyped entry inhibition, cell reporter. Potency, µM (titrated, usually from 37.8 µM), for inactives: top-dose activity change, negative = inhibition, actives largely listed as inhibitors; calls by dose curve; tested in HEK293 cells; also: potency is read from the fitted curve at half-maximal effect
# VACV mCherry inh = qHTS for Stage-Specific Inhibitors of Vaccinia Orthopoxvirus: mCherry Reporter Primary qHTS; Vaccinia virus mCherry reporter infection, fluorescence; Potency, µM (doses to about 36.5 µM), for the others: top-dose activity change, negative = inhibition, most hits filed as inhibitors; hit rate 0.63% among 310,000; AID 720579, 2013; calls by dose curve; tested in A549 cells; also: potency is read from the fitted curve at half-maximal effect; nearly all actives have a fitted effect of over 35% in size
# LASV entry inh = qHTS for Inhibitors of binding or entry into cells for Lassa Virus; Lassa virus pseudotype entry inhibition, cell reporter; Potency, µM (highest dose often 37.9 µM), for the others: at the top dose activity change, negative = inhibition, hits mostly inhibitors; hit rate 1.2% among 300,000; calls by dose curve; tested in HEK293 cells; also: potency is read from the fitted curve at half-maximal effect; nearly all actives have a fitted effect of over 50% in size
# Vaccinia Venus = qHTS for Stage-Specific Inhibitors of Vaccinia Orthopoxvirus: Venus Reporter Primary qHTS | Vaccinia virus Venus reporter expression, fluorescence | Potency, µM (series often up to 36.5 µM), for inactives: top-dose activity change, negative = inhibition, actives largely listed as inhibitors | hit rate 0.46% among 330,000 | AID 720580, 2013; calls by dose curve; tested in A549 cells; also: potency is read from the fitted curve at half-maximal effect; nearly all actives have a fitted effect of over 30% in size
# * hit, by the source's call; i = inactive; ? = inconclusive; · = no result shown; + = active, no number; [ ] = remark or other dose. This is a sample that favours compounds with a hit; in the whole collection about 6.5% have one here. % is scaled to controls: 0 for no effect and ±100 for the full control effect.
SMILES,FMDV inh,HCMV antiviral,Marburg entry inh,VACV mCherry inh,LASV entry inh,Vaccinia Venus
COc1ccc(CC(=O)Nc2cccc(-c3ccc4nnc(C)n4n3)c2)cc1OC,20µM*,92,?,i,?,5%
CC(C)C[C@H](NC(=O)c1[nH]cnc1C(=O)Nc1ccccc1)C(=O)OC(C)(C)C,0%,-102*,·,-19%,·,?
Cc1ccc(-c2nnc3ccccc3c2C(=O)Nc2ccccc2F)cc1,56%,0,·,-19%,?,-9%
O=C1Nc2ccccc2[C@@]12O[C@H](COc1ccccc1)CC1=C2CCC1,·,·,10%[14.2 µM],·,·,·
C[C@H]1CN([C@@H](C)CO)C(=O)CCCn2cc(nn2)CO[C@@H]1CN(C)C(=O)c1ccccc1,·,22,·,·,·,·
S=C(Nc1ccc(Br)cc1)NC1CCCC1,36%,-65*,-5%,-16%,?,-22%
O=C(N(CC1CCCCC1)C1=NCCCC1)C12CC3CC(CC(C3)C1)C2,·,·,-19%,·,·,·
COc1ccc2c(c1)OC/C(=C/c1ccc(OC)c(OC)c1)C2=O,?,·,·,-13%,·,?
O=C(Nc1cccnc1)c1cc2c(s1)-c1ccccc1OC2,5%,-62*,·,·,·,·
COc1ccc(NC(=O)Cn2ncc(Cl)c(Cl)c2=O)cc1S(=O)(=O)N1CCOCC1,40µM*,-100*,?,-2%,?,-15%
CN(C)c1cc[n+](CC(=O)Nc2ccc(OC(F)F)cc2)cc1,?,-65*,?,-14%,-16%[46.1 µM],-25%
COc1ccc(-c2nc(-c3ccccc3)c(-c3ccc(O)cc3)[nH]2)cc1,-21%,47,-17%[46.1 µM],?,-1%[46.1 µM],-22%
FC(F)(F)c1ccc(/C=N/n2c(COc3ccccc3)n[nH]c2=S)cc1,-15%,-66*,7%[46.1 µM],-9%,?,-22%
Clc1ccc(/C=C/c2nc3ccccc3[nH]2)cc1,-71%,?,8.2µM*,·,?,·
CCOC(=O)C1=C(COC(=O)Cc2ccc(Cl)cc2)NC(=O)NC1C (configuration not stated),-20%,-73*,·,·,·,·
C[C@@]12C(=O)Nc3cc(Cl)ccc3C(=O)N1[C@H]1c3cc(Cl)ccc3OC[C@@H]1[C@@H]2c1ccccc1,?,?,·,-14%,·,-25%
Cc1ccc(/C=N/Nc2ccc(C(=O)O)cc2)s1,6.3µM*,-73*,?,-4%,1.1µM*,4%
c1ccc2c(c1)[nH]c1c(N3CCOCC3)ncnc12,·,-32,-10%,?,-2%,-23%
CC1=C[C@@H](COCc2ccccc2)O[C@@]2(C1)C(=O)N(Cc1ccc(Br)cc1)c1ccccc12,·,·,4%[14.2 µM],·,?,·
O=C1NC(=O)N(Cc2ccc(F)cc2)C(=O)/C1=C/c1cccs1,32µM*,12,-22%,i,-4%,-2%
Cc1ccc(-n2nc3c(N4CCC(C(=O)NCCc5ccccc5C)CC4)nnc(C)c3c2C)cc1,?,-19,·,10µM*,-19%[46.1 µM],13µM*
CCN(CC)CCNC(=O)c1cc2c(s1)-c1ccccc1SC2,-8%,-72*,·,·,·,·
COc1ccc(CNCc2ccc3c(c2)n(C)c(=O)n3C)cc1,6%,1,-11%[46.1 µM],-19%,-3%[46.1 µM],-10%
CC(C)(C)OC(=O)N1CCC(c2c(C(=O)NCc3cccs3)cnn2-c2cccc(F)c2)CC1,-5%,27,·,-10%,?,-22%
O=C(CN1Cc2ccccc2OC(c2ccsc2)C1)N1CCN(Cc2ccc3c(c2)OCO3)CC1 (configuration not stated),1%,·,·,-13%,·,-7%
SMILES,FMDV inh,HCMV antiviral,Marburg entry inh,VACV mCherry inh,LASV entry inh,Vaccinia Venus
COc1ccc(-n2ncc(C(=O)N3CCc4ccccc4C3)c2C2CCN(C(=O)OC(C)(C)C)CC2)cc1,-8%,?,·,-5%,?,-11%
N#CC1c2ccccc2C=CN1C(=O)c1ccc(N(CCCl)CCCl)cc1 (configuration not stated),-9%,-40,·,-13%,·,-24%
COc1ccccc1N(CC(=O)Nc1ccccc1C(F)(F)F)S(=O)(=O)c1ccc(C)cc1,-13%,-13,?,-18%,-20%[46.1 µM],-15%
O=C(CN1CCOCC1)c1ccc2cc[nH]c2c1,16%,2,0%,-8%,-13%,-4%
S=c1[nH]nc(-c2ccccc2)n1/N=C/c1ccc(-c2ccccc2Cl)o1,0%,?,0.71µM*,?,0.82µM*,12%
O=c1c(Cl)c(NCc2ccccc2)cnn1C12CC3CC(CC(C3)C1)C2,38%,-61*,?,-22%,?,-23%
CCc1ccc(NC(=O)C[n+]2cc(-c3ccc(C)cc3)n3c2CCC3)cc1,?,19,·,·,·,·
CCOCC(=O)NC1CCc2cc(OC)c(OC)c(OC)c2-c2ccc(SC)c(=O)cc21 (configuration not stated),-2%,-66*,-17%,-23%,?,?
COc1ccc(CNC(=O)CCS(=O)(=O)c2ccc3c(c2)oc(=O)n3C)cc1,-10%,-17,9%[46.1 µM],-15%,-14%[46.1 µM],-12%
O=S1(=O)N[C@H](c2ccccc2)COc2cc(Br)ccc21,·,-6,·,·,-3%[46.1 µM],·
CC(C)c1ccc(CNc2nc(NCC3CC3)nc3ccsc23)cc1,?,-62*,·,2%,·,-27%
COc1ccc(NC(=O)Cc2ccc(Cl)c(Cl)c2)cn1,3%,1,·,i,·,-13%
CCN(CC)CC(C)(C)C(=O)/C=C/c1ccc(/C=C/C(=O)C(C)(C)CN(CC)CC)cc1,3.5µM*,1,1.4µM*,?,3.5µM*,11µM*
Cc1cccc(N(Cc2cc(=O)[nH]c3ccccc23)C(=O)CCl)c1,20µM*,-96*,·,?,·,13µM*
CN(C)CCNC(=O)C(=O)NCC1OCCN1S(=O)(=O)c1ccc(F)cc1 (configuration not stated),-17%,13,·,i,·,-2%
O=C(CSc1nc(-c2cccs2)cc(C(F)(F)F)n1)Nc1cc(OCC(F)(F)F)cc([N+](=O)[O-])c1,?,?,7.1µM*,-6%,?,-30%
COc1ccc(/C(C)=N/NC(=O)c2nnn(-c3nonc3N)c2-c2cccs2)cc1OC,3%,+,4%[46.1 µM],-14%,-9%[46.1 µM],-7%
Cc1cnc(SCc2ccccn2)nc1C1CCCN(C(=O)c2cc3ccccc3oc2=O)C1 (configuration not stated),-28%,·,·,-10%,·,-13%
O=C(CSc1nnc(NC(=O)c2ccccc2[N+](=O)[O-])s1)NC1CCCC1,16%,55,21%,-4%,16%,-18%
Cc1ccc(-n2nc3c(N4CCC(C(=O)NCCc5ccccc5)CC4)nnc(C)c3c2C)cc1,?,-19,·,10µM*,-9%[46.1 µM],11µM*
O=C(c1ccc2c(=O)n(CCc3ccccc3)c(=O)[nH]c2c1)N1CCN(C(=O)c2ccco2)CC1,·,·,·,0%,·,-17%
